Compounds without any hit were thinned out: in the full panel of roughly 79,000, 15% have a hit. Activity calls are given as the source filed them. Rule as the data show it: active = growth inhibition above about 70%; inactive = the rest.
Columns and labels:
[1] = NCI Yeast Anticancer Drug Screen. Data for the rad52 strain (AID 147);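 also: 0% = growth of vehicle-treated control cultures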; details: S. cerevisiae rad52 mutant growth inhibition, stronger effect = higher value
Outline: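 Inhibition of yeast growth, referenced to vehicle controls, was the measured output for a strain with defective DNA damage repair.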

[2] = NCI Yeast Anticancer Drug Screen. Data for the rad50EPP+ strain (AID 151);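 also: 0% = growth of vehicle-treated control cultures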; details: S. cerevisiae rad50 mutant strain, stronger effect = higher value
Outline: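 Genetically defined yeast (rad50EPP+, DNA damage repair alteration) is grown with compound, and inhibition of growth is expressed relative to vehicle-treated controls.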

[3] = NCI Yeast Anticancer Drug Screen. Data for the mgt1 strain (AID 153); details: S. cerevisiae mgt1 mutant growth inhibition, stronger effect = higher value
Outline: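 In the mgt1 strain, test compounds were added and growth inhibition was determined relative to vehicle-treated controls.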

[4] = NCI Yeast Anticancer Drug Screen. Data for the rad50 strain (AID 155);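 also: 0% = growth of vehicle-only cultures of the same strain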; details: S. cerevisiae rad50 strain growth inhibition, stronger effect = higher value
Outline: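 Readout: growth inhibition relative to vehicle-treated cultures. Compound exposure was carried out in a genetically defined yeast strain deficient in DNA damage repair.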

[5] = NCI Yeast Anticancer Drug Screen. Data for the mec2-1 strain (AID 157); details: S. cerevisiae mec2-1 strain, stronger effect = higher value
Outline: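 Each compound was tested on mec2-1 yeast, a strain altered in DNA damage repair or cell cycle control. Growth inhibition is reported relative to vehicle.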

[6] = NCI Yeast Anticancer Drug Screen. Data for the rad14 strain (AID 159);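 also: 0% = growth of vehicle-treated control cultures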; details: S. cerevisiae rad14 strain growth inhibition, stronger effect = higher value
Outline: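 Growth inhibition vs vehicle controls; genetically altered yeast strain (DNA damage repair defect) treated with test compounds.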

[7] = NCI Yeast Anticancer Drug Screen. Data for the sgs1 mgt1 strain (AID 161);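 also: 0% = growth of cultures given vehicle only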; details: S. cerevisiae sgs1 mgt1 strain, stronger effect = higher value
Outline: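 Genetically altered yeast, compound exposure, growth inhibition relative to vehicle.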

[8] = NCI Yeast Anticancer Drug Screen. Data for the CLN2oe strain (AID 163);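 also: 0% = growth of vehicle-only control cultures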; details: S. cerevisiae CLN2oe strain, stronger effect = higher value
Outline: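 First, the altered yeast strain was treated with each compound; second, its growth was measured; finally, inhibition was derived by comparison with vehicle controls.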

[9] = NCI Yeast Anticancer Drug Screen. Data for the cln2 rad14 strain (AID 165);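 also: 0% = growth equal to vehicle treated cultures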; details: S. cerevisiae cln2 rad14 strain, stronger effect = higher value
Outline: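 Test compounds were added to cln2 rad14 yeast cultures; inhibition of growth was then determined by comparison with vehicle treatment.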

[10] = NCI Yeast Anticancer Drug Screen. Data for the bub3 strain (AID 167); details: S. cerevisiae bub3 mutant strain, stronger effect = higher value
Outline: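 Readout: yeast growth inhibition, expressed relative to vehicle-only wells. The test organism is a mutant strain from a panel with lesions in DNA repair or checkpoint genes.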

[11] = NCI Yeast Anticancer Drug Screen. Data for the wt2 strain (AID 169);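 also: 0% = growth of vehicle-treated yeast cultures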; details: S. cerevisiae wt2 strain growth inhibition, stronger effect = higher value
Outline: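 The panel's yeast strains carry defined changes in DNA repair or cell cycle genes. Each strain is grown with compound, and growth loss is scored relative to vehicle.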

[12] = NCI Yeast Anticancer Drug Screen. Data for the mlh1 strain (AID 171);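 also: 0% = growth of vehicle-treated control cultures of the same strain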; details: S. cerevisiae mlh1 strain growth inhibition, stronger effect = higher value
Outline: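 Inhibition values reflect reduced yeast growth in the presence of compound, referenced to vehicle controls, using a strain chosen for its alteration in DNA repair or cell cycle control.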

[13] = NCI Yeast Anticancer Drug Screen. Data for the sgs1 strain (AID 173);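 also: 0% = growth of vehicle-only control cultures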; details: S. cerevisiae sgs1 mutant, stronger effect = higher value
Outline: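 Vehicle-treated cultures served as reference for growth inhibition of a yeast strain altered in DNA damage repair or cell cycle control after compound exposure.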

[14] = NCI Yeast Anticancer Drug Screen. Data for the mlh1 rad18 strain (AID 175); details: S. cerevisiae mlh1 rad18 strain growth inhibition, stronger effect = higher value
Outline: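 Inhibition values reflect reduced growth of mutant yeast versus vehicle-treated controls following compound exposure; the mutations affect DNA damage repair.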

[15] = NCI Yeast Anticancer Drug Screen. Data for the rad18 strain (AID 177); details: S. cerevisiae rad18 mutant growth inhibition, stronger effect = higher value
Outline: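 Steps: expose repair-mutant yeast to compound; measure growth; express as inhibition relative to vehicle control.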

[16] = NCI Yeast Anticancer Drug Screen. Data for the wt1 strain (AID 149);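 also: 0% = growth of vehicle-treated wt1 cultures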; details: S. cerevisiae wt1 strain (SPY 50644) growth inhibition, stronger effect = higher value
Outline: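 Growth inhibition read against vehicle controls after compound exposure of the wt1 yeast strain.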

[17] = at 5.0 µM (retest, dose inferred, filed as 0.5)
[18] = at 50.0 µM (retest, dose inferred, filed as 5.0)

Measured: growth inhibition

O=c1[nH]c(-c2ccccc2)nc2c1sc1nc3ccccc3n12
inactive: [1]; at 1.2 µM -15% | [1]; at 3.7 µM -31% | [1]; at 11.0 µM -23% | [1]; at 33.0 µM -15% | [1]; at 100.0 µM -18% | [2]; at 1.2 µM -2% | [2]; at 3.7 µM -31% | [2]; at 11.0 µM -36% | [2]; at 33.0 µM -40% | [2]; at 100.0 µM -31% | [3]; at 1.2 µM -20% | [3]; at 3.7 µM -18% | [3]; at 11.0 µM -17% | [3]; at 33.0 µM -8% | [3]; at 100.0 µM -25% | [4]; at 1.2 µM 11% | [4]; at 3.7 µM 5% | [4]; [17] 8% | [4]; at 11.0 µM -8% | [4]; at 33.0 µM -13% | [4]; [18] 56% | [4]; at 50.0 µM 13.4% | [4]; at 100.0 µM -9% | [5]; at 1.2 µM -34% | [5]; at 3.7 µM -23% | [5]; [17] 5% | [5]; at 11.0 µM -30% | [5]; at 33.0 µM -19% | [5]; [18] 9% | [5]; at 50.0 µM -15.2% | [5]; at 100.0 µM -27% | [6]; at 1.2 µM -24% | [6]; at 3.7 µM -22% | [6]; at 11.0 µM -24% | [6]; at 33.0 µM -14% | [6]; at 100.0 µM -11% | [7]; [17] 7% | [7]; [18] 62% | [7]; at 50.0 µM -30.5% | [8]; at 1.2 µM -52% | [8]; at 3.7 µM -72% | [8]; at 11.0 µM -39% | [8]; at 33.0 µM -23% | [8]; at 100.0 µM -20% | [9]; [17] 14% | [9]; [18] 19% | [9]; at 50.0 µM 5.95% | [10]; at 1.2 µM -35% | [10]; at 3.7 µM -45% | [10]; [17] 6% | [10]; at 11.0 µM -43% | [10]; at 33.0 µM -43% | [10]; [18] 7% | [10]; at 50.0 µM -35.5% | [10]; at 100.0 µM -33% | [11]; at 1.2 µM 2% | [11]; at 3.7 µM -6% | [11]; at 11.0 µM -6% | [11]; at 33.0 µM 19% | [11]; at 100.0 µM 5% | [12]; at 1.2 µM -24% | [12]; at 3.7 µM -44% | [12]; at 11.0 µM -47% | [12]; at 33.0 µM -28% | [12]; at 100.0 µM -42% | [13]; at 1.2 µM -47% | [13]; at 3.7 µM -43% | [13]; at 11.0 µM -39% | [13]; at 33.0 µM -38% | [13]; at 100.0 µM -42% | [14]; [17] 4% | [14]; [18] 22% | [14]; at 50.0 µM -23.4% | [15]; at 1.2 µM -35% | [15]; at 3.7 µM -38% | [15]; at 11.0 µM -39% | [15]; at 33.0 µM -38% | [15]; at 100.0 µM -38%

CC(C)(C)N=C(NO)c1ccccc1
inactive: [1]; at 1.2 µM 0% | [1]; at 3.7 µM 1% | [1]; at 11.0 µM 8% | [1]; at 33.0 µM 25% | [1]; at 100.0 µM 68% | [16]; at 1.2 µM 0% | [16]; at 3.7 µM 0% | [16]; at 11.0 µM 5% | [16]; at 33.0 µM 8% | [16]; at 100.0 µM 45% | [3]; at 1.2 µM -2% | [3]; at 3.7 µM 1% | [3]; at 11.0 µM 2% | [3]; at 33.0 µM 27% | [3]; at 100.0 µM 57% | [4]; at 1.2 µM -2% | [4]; at 3.7 µM -1% | [4]; [17] -6% | [4]; at 11.0 µM 2% | [4]; at 33.0 µM 14% | [4]; [18] 41% | [4]; at 100.0 µM 55% | [5]; at 1.2 µM -3% | [5]; at 3.7 µM 0% | [5]; [17] -2% | [5]; at 11.0 µM 2% | [5]; at 33.0 µM 12% | [5]; [18] 2% | [5]; at 50.0 µM 2.9% | [5]; at 100.0 µM 53% | [6]; at 1.2 µM -3% | [6]; at 3.7 µM -3% | [6]; at 11.0 µM 0% | [6]; at 33.0 µM 10% | [6]; at 100.0 µM 46% | [7]; [17] 7% | [7]; [18] 55% | [8]; at 1.2 µM -9% | [8]; at 3.7 µM -7% | [8]; at 11.0 µM -2% | [8]; at 33.0 µM -4% | [8]; at 100.0 µM 47% | [9]; [17] 8% | [9]; [18] 49% | [9]; at 50.0 µM 43.7% | [10]; at 1.2 µM -6% | [10]; at 3.7 µM -9% | [10]; [17] -11% | [10]; at 11.0 µM -4% | [10]; at 33.0 µM -9% | [10]; [18] 42% | [10]; at 50.0 µM 0.3% | [10]; at 100.0 µM 27% | [11]; at 1.2 µM 1% | [11]; at 3.7 µM 1% | [11]; at 11.0 µM 8% | [11]; at 33.0 µM 20% | [11]; at 100.0 µM 67% | [12]; at 1.2 µM 3% | [12]; at 3.7 µM 1% | [12]; at 11.0 µM 7% | [12]; at 33.0 µM 20% | [12]; at 100.0 µM 64% | [14]; [17] 3% | [15]; at 1.2 µM 1% | [15]; at 3.7 µM -1% | [15]; at 11.0 µM 38% | [15]; at 33.0 µM 38%
active: [4]; at 50.0 µM 70.2% | [7]; at 50.0 µM 74% | [14]; [18] 76% | [14]; at 50.0 µM 81.4% | [15]; at 100.0 µM 82%

Reference: PubChem BioAssay (NCI)
